Assay results as given in the supplement of paper PMC13380429.

Experiments:
[1] = test system: Vero E6 infected with SARS-CoV-2; experiment: morphology score (similarity to uninfected cells); higher = more like uninfected cells; conditions: 24 h
[2] = test system: Vero E6 infected with SARS-CoV-2; experiment: SARS-CoV-2 infection rate relative to infected DMSO; higher = more infection, active = 60 or less; conditions: 24 h

Row | Structure (SMILES) | morphology score [1] | SARS-CoV-2 infection rate [2]
1 | Cc1cc(Nc2ncnc3ccc(-c4ccc(CNCCS(C)(=O)=O)o4)cc23)ccc1Oc1ccn2ncnc2c1 [HER2-Inhibitor-1] (10 µM) | 0.174 | 95% (inactive)
2 | COc1ccc2cc(CCC(C)=O)ccc2c1 [nabumetone] (10 µM) | 0.0377 | 118% (inactive)
3 | CC(=O)Nc1ncc([N+](=O)[O-])s1 [nithiamide] (10 µM) | 0.0207 | 90% (inactive)
4 | CC(=O)OCC(=O)[C@@]1(OC(C)=O)[C@@H](C)C[C@H]2[C@@H]3C[C@H](F)C4=CC(=O)C=C[C@]4(C)[C@@]3(F)[C@@H](O)C[C@@]21C [diflorasone-diacetate] (10 µM) | 0.0652 | 113% (inactive)
5 | C[N+]1(C)CCc2cc3c(cc2[C@H]1[C@@H]1OC(=O)c2c1ccc1c2OCO1)OCO3 [bicuculline-methochloride-(-)] (10 µM) | -0.156 | 110% (inactive)
6 | O=C(Cc1ccc(-c2ccccc2)cc1)Nc1ccccn1 [difenpiramide] (10 µM) | 0.431 | 62% (inactive)
7 | Cc1cccc(NC(=O)CN2CCC(c3ccccn3)CC2)c1 (10 µM) | -0.0959 | 108% (inactive)
8 | CCN(CC)CCOC(=O)C1(c2ccccc2)CCCC1 [caramiphen] (10 µM) | 0.145 | 95.5% (inactive)
9 | O=C(O)c1ccccc1C(=O)Nc1ccc(S(=O)(=O)Nc2nccs2)cc1 [phthalylsulfathiazole] (10 µM) | 0.162 | 102% (inactive)
10 | O=C(Nc1nc(-c2cc(Cl)cs2)c(N2CCN(C3CCCCC3)CC2)s1)c1cnc(N2CCC(C(=O)O)CC2)c(Cl)c1 [avatrombopag] (10 µM) | 0.0997 | 100% (inactive)
